Experimental data reported in PubChem BioAssay AID1018 (Sanford-Burnham Center for Chemical Genomics, 2008).
The whole screen tested about 200,000 compounds, of which about 15 (0.007%) were called active. The sample as a whole holds a higher share of actives than the screen did. Values without a mark were called inactive. Cut-off read from the data, not from the text of the source: active = displacement above about 50%; inactive = the rest.

These compounds were tested against E3 ubiquitin-protein ligase XIAP (Homo sapiens) (UniProt P98170) (assay: small molecules displacing peptide from XIAP – biochemical, IAP family, fluorescence polarization (AID 1018)). Details: XIAP BIR domain, at 20 µM, stronger effect = higher value.
Sequence of E3 ubiquitin-protein ligase XIAP (Homo sapiens) (P98170 whole entry, looked up, the tested form may be a part): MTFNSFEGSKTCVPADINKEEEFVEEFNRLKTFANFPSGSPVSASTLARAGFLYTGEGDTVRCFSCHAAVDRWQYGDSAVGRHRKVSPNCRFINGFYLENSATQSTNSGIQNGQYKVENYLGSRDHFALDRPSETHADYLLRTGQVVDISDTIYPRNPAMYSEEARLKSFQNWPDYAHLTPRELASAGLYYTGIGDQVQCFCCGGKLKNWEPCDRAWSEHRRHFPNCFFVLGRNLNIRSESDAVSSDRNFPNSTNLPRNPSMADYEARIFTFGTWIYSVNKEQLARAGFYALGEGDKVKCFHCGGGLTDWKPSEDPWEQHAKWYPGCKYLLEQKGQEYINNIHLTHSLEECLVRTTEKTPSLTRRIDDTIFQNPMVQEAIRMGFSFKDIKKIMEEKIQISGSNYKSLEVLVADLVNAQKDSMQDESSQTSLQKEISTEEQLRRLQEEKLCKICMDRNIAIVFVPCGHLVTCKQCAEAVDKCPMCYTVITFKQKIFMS

SMILES | displacement
CN1C(=O)NC(=O)[C@]2(Cc3ccccc3N3CCN(c4ccccc4)CC32)C1=O (stereo not given in full) | -2.4%
CN1C(=O)N(C)C(=O)C2(Cc3ccccc3N3CCOCC32)C1=O (stereo not given) | -5.1%
CN1C(=O)N(C)C(=O)C2(Cc3cc(N)ccc3N3CCN(c4ccccc4F)CC32)C1=O (stereo not given) | 55.4% (active)
CCCCCSc1cc(OC)c(CCN(C)C)cc1OC | -2.2%
Cc1ccc(-c2nc3ccccc3c(=O)n2-c2ccccn2)cc1 | -3%
